From PubChem BioAssay AID1159580 (chemical genetic matrix, 2015)
Several values for one entry are separate records, joined by “and”; a condition that tells them apart may be missing. Equal values may be shown once. About 2,000 (36%) of roughly 5,500 compounds were called active. Another 18% or so got no clear call; they are omitted. Cut-off read from the data, not from the text of the source: active = normalized growth mostly below about 0.91 (no sharp cut-off); inconclusive = no clear call, values can overlap the other calls; inactive = mostly above about 0.92. The list shows a part of the results.

Test: chemical genetic growth profiling, strain panel (AID 1159580);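 note: tested at 20 µM; growth read once vehicle control cultures reached saturation at 30 °C; 1 = growth at the plate median or of vehicle wells; lower values mean less growth of the strain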
Conditions: S. cerevisiae deletion strains, growth OD

Measured: normalized growth

COc1ccc2c(c1)OCC(Cc1ccc(OC)c(OC(C)=O)c1)C2=O (configuration not stated)
inactive: locus YAL013W, strain DEP1, active compounds read low 0.979 | locus YAL021C, strain ccr4, active compounds read low 0.974 | locus YAL026C, strain drs2, active compounds read low 0.967 | locus YAL030W, strain snc1, active compounds read low 0.973 | locus YBL061C, strain skt5, active compounds read low 0.967 | locus YBR009C, strain hhf1, active compounds read low 0.983 | locus YBR021W, strain FUR4, active compounds read low 0.883 | locus YBR023C, strain chs3, active compounds read low 0.965 | locus YBR171W, strain sec66, active compounds read low 0.962 | locus YBR229C, strain ROT2, active compounds read low 0.996 | locus YBR231C, strain swc5, active compounds read low 0.969 | locus YBR279W, strain paf1, active compounds read low 0.973 | locus YCL011C, strain gbp2, active compounds read low 0.985 | locus YCL016C, strain dcc1, active compounds read low 0.985 | locus YCL029C, strain bik1, active compounds read low 1.01 | locus YCL061C, strain MRC1, active compounds read low 0.976 | locus YCL069W, strain vba3, active compounds read low 0.982 | locus YCR088W, strain abp1, active compounds read low 0.984 | locus YDL005C, strain med2, active compounds read low 0.963 | locus YDL035C, strain GPR1, active compounds read low 0.99 | locus YDL040C, strain nat1, active compounds read low 0.96 | locus YDL074C, strain BRE1, active compounds read low 1.01 | locus YDL101C, strain DUN1, active compounds read low 0.988 | locus YDL134C, strain PPH21, active compounds read low 0.952 | locus YDL185W, strain tfp1, active compounds read low 1.02 | locus YDL192W, strain arf1, active compounds read low 1 | locus YDR001C, strain nth1, active compounds read low 0.982 | locus YDR069C, strain doa4, active compounds read low 0.958 | locus YDR101C, strain arx1, active compounds read low 0.996 | locus YDR137W, strain rgp1, active compounds read low 0.959 | locus YDR150W, strain NUM1, active compounds read low 0.982 | locus YDR159W, strain sac3, active compounds read low 0.975 | locus YDR162C, strain NBP2, active compounds read low 0.957 | locus YDR195W, strain ref2 1.04 | locus YDR297W, strain sur2, active compounds read low 0.978 | locus YDR318W, strain mcm21, active compounds read low 0.992 | locus YDR334W, strain swr1, active compounds read low 0.973 | locus YDR335W, strain msn5, active compounds read low 0.984 | locus YDR388W, active compounds read low 0.998 | locus YDR392W, strain spt3, active compounds read low 0.781 | locus YDR502C, strain sam2, active compounds read low 0.992 | locus YEL003W, strain gim4, active compounds read low 0.992 | locus YEL037C, strain rad23, active compounds read low 0.978 | locus YEL061C, strain CIN8 (second series), active compounds read low 0.984 | locus YEL061C, strain CIN8, active compounds read low 0.993 | locus YER015W, strain faa2, active compounds read low 0.98 | locus YER016W, strain bim1, active compounds read low 0.977 | locus YER110C, active compounds read low 1.02 | locus YER111C, strain swi4, active compounds read low 0.972 | locus YER155C, strain BEM2 (second series), active compounds read low 0.952 | locus YER155C, strain BEM2, active compounds read low 0.981 | locus YER167W, strain BCK2, active compounds read low 0.993 | locus YFR010W, strain ubp6, active compounds read low 0.969 | locus YGL078C, strain dbp3, active compounds read low 1 | locus YGL086W, strain mad1, active compounds read low 1.01 | locus YGL167C, strain pmr1, active compounds read low 0.957 | locus YGL173C, strain kem1, active compounds read low 0.954 | locus YGL227W, strain vid30, active compounds read low 0.979 | locus YGL240W, strain doc1, active compounds read low 0.99 | locus YGL248W, strain PDE1, active compounds read low 0.99 | locus YGL253W, strain hxk2, active compounds read low 0.93 | locus YGR078C, strain PAC10, active compounds read low 0.977 | locus YGR135W, strain pre9, active compounds read low 1 | locus YGR252W, strain gcn5, active compounds read low 1.01 | locus YHR013C, strain ard1, active compounds read low 0.95 | locus YHR027C, strain rpn1, active compounds read low 0.995 | locus YHR030C, strain SLT2, active compounds read low 1 and 1.05 | locus YHR079C, strain IRE1 (second series), active compounds read low 0.987 | locus YHR079C, strain IRE1, active compounds read low 1.01 | locus YHR094C, strain hxt1, active compounds read low 0.992 | locus YHR129C, strain ARP1, active compounds read low 0.998 | locus YHR142W, strain chs7, active compounds read low 0.965 | locus YHR200W, strain rpn10, active compounds read low 1.01 | locus YIL066C, strain RNR3, active compounds read low 0.982 | locus YIL073C, strain SPO22, active compounds read low 0.996 | locus YIL125W, strain kgd1, active compounds read low 1 | locus YIR030C, strain dcg1, active compounds read low 0.987 | locus YJL092W, strain hpr5, active compounds read low 0.98 | locus YJL095W, strain BCK1 (second series), active compounds read low 0.973 | locus YJL095W, strain BCK1, active compounds read low 0.991 and 1.05 | locus YJL115W, strain asf1, active compounds read low 0.983 | locus YJL129C, strain trk1, active compounds read low 0.945 | locus YJL134W, strain LCB3, active compounds read low 1 | locus YJL154C, strain vps35, active compounds read low 0.98 | locus YJL164C, strain tpk1, active compounds read low 0.97 | locus YJL166W, strain qcr8, active compounds read low 0.961 | locus YJL168C, strain set2, active compounds read low 0.99 | locus YJL187C, strain SWE1 (second series), active compounds read low 0.991 | locus YJL187C, strain SWE1, active compounds read low 0.978 | locus YJR043C, strain POL32, active compounds read low 1.01 | locus YJR066W, strain TOR1, active compounds read low 1 | locus YJR075W, strain HOC1, active compounds read low 0.983 | locus YKL009W, strain mrt4, active compounds read low 0.993 | locus YKL068W, active compounds read low 0.984 | locus YKL085W, strain MDH1 (second series), active compounds read low 0.982 | locus YKL085W, strain MDH1, active compounds read low 0.982 | locus YKL160W, strain elf1, active compounds read low 0.98 | locus YKL190W, strain CNB1, active compounds read low 0.974 | locus YKR001C, strain vps1, active compounds read low 1.01 | locus YKR026C, strain gcn3, active compounds read low 0.971 | locus YKR091W, strain srl3, active compounds read low 0.974 | locus YLL001W, strain dnm1, active compounds read low 0.979 | locus YLL026W, active compounds read low 0.976 | locus YLL041C, strain sdh2, active compounds read low 0.987 | locus YLR027C, strain aat2, active compounds read low 0.97 | locus YLR039C, strain RIC1, active compounds read low 1.04 | locus YLR058C, strain SHM2, active compounds read low 0.995 | locus YLR102C, strain apc9, active compounds read low 1 | locus YLR113W, strain HOG1, active compounds read low 0.95 | locus YLR221C, strain rsa3, active compounds read low 0.943 | locus YLR258W, strain gsy2, active compounds read low 0.963 | locus YLR262C, strain YPT6 (second series), active compounds read low 0.965 | locus YLR262C, strain YPT6, active compounds read low 1 | locus YLR268W, strain sec22, active compounds read low 0.992 | locus YLR320W, strain mms22, active compounds read low 0.933 | locus YLR330W, strain CHS5, active compounds read low 0.997 | locus YLR342W, strain FKS1 (second series), active compounds read low 0.993 | locus YLR342W, strain FKS1, active compounds read low 0.948 | locus YLR357W, strain rsc2, active compounds read low 0.974 | locus YLR370C, strain arc18, active compounds read low 0.981 | locus YLR371W, strain rom2, active compounds read low 1.01 | locus YLR384C, strain iki3, active compounds read low 0.975 | locus YLR418C, strain cdc73, active compounds read low 0.995 | locus YML016C, strain PPZ1, active compounds read low 1 | locus YML032C, strain rad52, active compounds read low 1 | locus YML120C, strain ndi1, active compounds read low 0.982 | locus YML124C, strain tub3, active compounds read low 0.995 | locus YMR058W, strain fet3, active compounds read low 0.965 | locus YMR078C, strain ctf18, active compounds read low 1 | locus YMR125W, strain sto1, active compounds read low 0.985 | locus YMR129W, active compounds read low 0.975 | locus YMR205C, strain PFK2, active compounds read low 0.946 | locus YMR223W, strain ubp8, active compounds read low 1 | locus YMR231W, strain pep5, active compounds read low 0.946 | locus YMR263W, strain SAP30, active compounds read low 0.996 | locus YMR307W, strain GAS1, active compounds read low 0.92 | locus YNL067W, strain RPL9B, active compounds read low 0.981 | locus YNL071W, strain lat1, active compounds read low 0.949 | locus YNL153C, strain GIM3, active compounds read low 0.988 | locus YNL183C, strain NPR1, active compounds read low 0.99 | locus YNL209W, strain ssb2, active compounds read low 0.996 | locus YNL233W, strain BNI4, active compounds read low 0.991 | locus YNL248C, strain rpa49, active compounds read low 0.963 | locus YNL250W, strain rad50, active compounds read low 1.01 | locus YNL271C, strain bni1, active compounds read low 0.989 | locus YNL298W, strain CLA4, active compounds read low 1 | locus YNL307C, strain MCK1, active compounds read low 1 | locus YNL322C, strain KRE1 (second series), active compounds read low 0.979 | locus YNR049C, strain mso1, active compounds read low 0.97 | locus YNR052C, strain pop2, active compounds read low 0.996 | locus YOL012C, strain htz1 1.12 | locus YOL147C, strain pex11, active compounds read low 0.988 | locus YOR001W, strain rrp6, active compounds read low 0.956 | locus YOR061W, strain CKA2, active compounds read low 0.995 | locus YOR069W, strain VPS5, active compounds read low 1 | locus YOR070C, strain gyp1, active compounds read low 1 | locus YOR080W, strain dia2, active compounds read low 0.978 | locus YOR083W, strain WHI5, active compounds read low 0.971 | locus YOR106W, strain vam3, active compounds read low 0.963 | locus YOR136W, strain idh2, active compounds read low 1 | locus YOR144C, strain elg1, active compounds read low 0.996 | locus YOR184W, strain ser1, active compounds read low 0.969 | locus YOR231W, strain MKK1, active compounds read low 1.01 | locus YOR265W, strain rbl2, active compounds read low 0.975 | locus YOR270C, strain vph1, active compounds read low 0.88 | locus YOR290C, strain snf2, active compounds read low 0.974 | locus YOR316C, strain cot1, active compounds read low 1.01 | locus YPL051W, strain arl3, active compounds read low 1 | locus YPL078C, strain atp4, active compounds read low 0.972 | locus YPL106C, strain sse1, active compounds read low 0.982 | locus YPL240C, strain hsp82, active compounds read low 0.971 | locus YPL256C, strain CLN2, active compounds read low 1.04 | locus YPR119W, strain clb2, active compounds read low 0.995 | locus YPR141C, strain kar3, active compounds read low 1.01 | locus YPR163C, strain tif3, active compounds read low 1.01 | locus YPR167C, strain met16, active compounds read low 0.994 | strain wtn01, active compounds read low 1.01
